Test results as given in PubChem BioAssay AID1240 (Sanford-Burnham Center for Chemical Genomics, 2008).
About 800 (1.6%) of roughly 50,000 compounds showed an effect of 50% or more. This excerpt belongs to a sample that is enriched for strong results.

biological target: Bcl-2-like protein 10 (Homo sapiens) (UniProt Q9HD36); assay: TR3 peptide-Bcl-B binding displacers, biochemical primary FP assay, phenotype converters (AID 1240); conditions: GST-Bcl-B / FITC-TR3 peptide fluorescence polarization; stronger effect = higher value; compound at 3.75 mg/L;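 also: 0% = Bcl-B with tracer peptide and DMSO and 100% = tracer peptide lacking Bcl-B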
Sequence (Q9HD36 whole entry, looked up): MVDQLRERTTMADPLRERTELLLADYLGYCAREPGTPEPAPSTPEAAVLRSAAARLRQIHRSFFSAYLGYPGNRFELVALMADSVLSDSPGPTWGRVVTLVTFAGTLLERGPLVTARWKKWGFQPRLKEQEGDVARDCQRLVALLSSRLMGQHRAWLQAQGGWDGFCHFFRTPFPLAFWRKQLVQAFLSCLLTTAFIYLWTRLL

Row | SMILES | displacement
1 | OCc1c(O)cnc2ccccc12 | 19.4%
2 | C=CCc1cccc2cc(C(=O)Nc3ccc(CC)cc3)c(=O)oc12 | 8.6%
3 | Oc1ccc2ccccc2c1C=Nc1ccc2oc(-c3ccccc3Br)nc2c1 | 120%
4 | COc1ccccc1NS(=O)(=O)c1cccc2c1C(=O)c1ccccc1C2=O | 3%
5 | Cc1cc([N+](=O)[O-])ccc1NCc1cccc(C(F)(F)F)c1 | 2.6%
6 | COC(=O)CN1C(=O)/C(=C\c2cccc(O)c2)SC1=S | 0%
7 | O=c1[nH]c(=O)n(-c2ccccc2)c(O)c1C(c1cccnc1)c1c(O)n(-c2ccccc2)c(=O)[nH]c1=O | -5%
8 | NC1=NC(=O)/C(=C/c2ccc(Cl)cc2)S1 | 57.4%
9 | Cn1c(=O)c(N2CCCCC2)c2c3c(cccc31)C(=O)c1ccccc1-2 | 147%
10 | COc1ccc(N(CC(=O)NC(C)c2ccccc2)S(=O)(=O)c2ccc(C)cc2)c(OC)c1 (stereo unspecified) | 2.3%
11 | O=C1C2C(c3ccccc3)C=CC(c3ccccc3)C2C(=O)N1Cc1ccc(F)cc1 (stereo unspecified) | -7.7%
12 | CN1C(=O)C(=Cc2ccc(N3CCOCC3)cc2)C(=O)N(C)C1=O | 8.9%
13 | COc1ccc(/C=C2\N=C(c3ccccc3I)OC2=O)cc1 | -2.3%
14 | CC1=C(C(=O)Nc2ccc(Cl)cc2)C(c2ccc([N+](=O)[O-])cc2)NC(=S)N1 (stereo unspecified) | 4.6%
15 | O=C(Nc1cccc(-c2nc3ccccc3s2)c1)c1ccc(-c2ccc([N+](=O)[O-])cc2)o1 | 70%
16 | Cc1c(Cc2ccccc2)sc(NC(=O)c2ccc(-c3ccccc3)cc2)c1C(N)=O | -1.3%
17 | C=CCc1cccc2cc(C(=O)Nc3ccc(NC(C)=O)cc3)c(=O)oc12 | -13.3%
18 | N/C(=N\OC(=O)c1ccc(Cl)c([N+](=O)[O-])c1)c1ccccc1Cl | 1.1%
19 | Cc1ccc(C(=O)Nc2ccc(-c3nc4ncccc4o3)cc2)cc1C | 21.5%
20 | COc1ccc(N2C(=O)NC(=O)/C(=C/c3ccc(OCc4ccccc4F)cc3)C2=O)cc1 | 63.1%
21 | Cc1cc(NC(=O)c2cc(-c3ccccc3)nc3ccccc23)no1 | 3.8%
22 | Cc1cc(Cl)ccc1OCC(O)CN1C(C)CCCC1C (stereo unspecified) | 0.8%

Row | SMILES | displacement
23 | CC(=O)n1cc(/C=C2\N=C(c3cccs3)OC2=O)c(-c2ccccc2)n1 | -0.1%
24 | O=C(O)c1cc(S(=O)(=O)N2CCCCC2)ccc1O | -1.5%
25 | O=C1C2C3C=CC(O3)C2C(=O)N1c1ccccc1I (stereo unspecified) | 17.8%
26 | CCN(CC)CCNC(=O)c1ccc(Cl)c(Cl)c1 | -5.2%
27 | COC(=O)C1=C(C)N(c2ccccc2F)C(=O)/C1=C\c1sccc1C | 7.8%
28 | O=C(/C=C/c1ccc(-c2cccc(C(F)(F)F)c2)o1)c1ccc(F)cc1 | -28.8%
29 | CCOC(=O)C(=O)Nc1ccc(S(=O)(=O)Nc2nccc(C)n2)cc1 | 27.4%
30 | CCOC(=O)c1c(C)[nH]c(N=Nc2ccc(C)cc2)c1C | 2.4%
31 | Cc1cc(/C=C2/NC(=S)NC2=O)c(-c2ccccc2)n1-c1ccccc1 | -14.7%
32 | C/C(=N\N=C1\NC(=O)C(CC(=O)Nc2ccccc2C(F)(F)F)S1)c1ccco1 (stereo unspecified) | -7.9%
33 | CC(=O)CCc1oc2ccc(Br)cc2c1-c1ccc(C)o1 | -10.4%
34 | O=C(COc1ccccc1Cl)Nc1ccc2nn(-c3ccccc3)nc2c1 | 78.4%
35 | Cn1c(/C=C/c2ccc([N+](=O)[O-])cc2)nc2ccccc2c1=O | 2.9%
36 | Nc1nnc(SCC(=O)N2c3ccccc3Sc3ccccc32)s1 | -2%
37 | O=C1OC(c2ccccc2F)=N/C1=C\c1cccc2ccccc12 | 78.4%
38 | C=CCOC(=O)C1=C(C)NC(=S)NC1c1ccccc1OCC (stereo unspecified) | 2.1%
39 | COc1ccc(NC(=O)CCN2C(=O)/C(=C/c3ccc(F)cc3)SC2=S)cc1 | 12.3%
40 | CC(=O)NC1=NC(=O)/C(=C\C=Cc2ccccc2)S1 | -42.4%
41 | Cc1cc(C)cc(-n2c(O)c(/C=C3\C=Nc4ccccc43)c(=O)[nH]c2=O)c1 | 71.2%
42 | Cc1cc(/C=N/N2C(=O)c3ccccc3C2=O)c(C)n1-c1ccccc1 | 11.4%
43 | O=S(=O)(O)c1nc2ccccc2n1-c1ccccc1 | -9.1%
44 | COc1ccc(C(=O)Nc2cc3nn(-c4ccc(OC)cc4)nc3cc2C)cc1 | 2.2%

Row | SMILES | displacement
45 | COc1ccc(C(CC(=O)c2ccc(C)cc2)Nc2ccc(I)cc2)cc1OC (stereo unspecified) | -7%
46 | O=C1C=Cc2ccccc2/C1=N/Oc1ccc2noc3c2c1C(=O)c1ccccc1-3 | 25.9%
47 | COc1ccc(CC(=O)O/N=C(\N)Cc2ccc([N+](=O)[O-])cc2)cc1OC | 14.2%
48 | O=C(O)CSCCCN1C(=O)c2cccc3cccc(c23)C1=O | 8%
49 | COc1ccc(-n2c(O)c(/C=C3\C=CC=N3)c(=O)[nH]c2=O)cc1 | 85.4%
50 | COc1ccc(C(=O)CC(Nc2ccc([N+](=O)[O-])cc2)c2ccc(Cl)cc2)cc1 (stereo unspecified) | -4.2%
51 | COc1cccc(NS(=O)(=O)c2ccc(OC)c(Br)c2)c1 | -4.6%
52 | O=C(NCc1ccccc1)c1nn2c(c1Cl)NC(c1ccc(Cl)cc1)CC2C(F)(F)F (stereo unspecified) | 1.1%
53 | O=C1OC(c2ccc(Br)cc2)=C/C1=C\C=C\c1ccccc1 | -8.3%
54 | CCN(CC)C(=O)Cc1ccc2c3c(cccc13)CC2 | 12.7%
55 | N#CC(C#N)=Cc1ccc(-c2cc(Cl)ccc2Cl)o1 | 93.5%
56 | CC(C)C1=NN2C(=N)/C(=C/c3ccc(-c4ccc(F)c(Cl)c4)o3)C(=O)N=C2S1 | 146%
57 | CCOc1cc(/C=C2\C=C(c3ccc(C)cc3)OC2=O)ccc1OC(C)=O | 111%
58 | COc1ccc(C(=O)N=Nc2c(O)[nH]c3c(C)cc([N+](=O)[O-])cc23)cc1 | 115%
59 | COc1ccc(N(CC(=O)Nc2cccc(C)c2)S(=O)(=O)c2ccc(C)cc2)c(OC)c1 | 3.6%
60 | COc1ccccc1C1=N/C(=C\c2ccc([N+](=O)[O-])cc2)C(=O)O1 | 27.4%
61 | CCOC(=O)C1=C(C)N=c2s/c(=C\c3ccc(Cl)cc3)c(=O)n2C1c1ccc2c(c1)OCO2 (stereo unspecified) | 121%
62 | CCOc1cccc(=O)c2c(C)oc(C)c12 | 16.8%
63 | Cc1c(C(=O)Nc2ccc(Cl)cn2)oc2ccccc12 | 15.4%
64 | O=C(Nc1ccccc1F)c1ccc(CSc2ccc(Cl)cc2)cc1 | 6%
65 | CCOC(=O)C1=C(C)N=c2s/c(=C\c3cccs3)c(=O)n2C1c1cccc(OC)c1 (stereo unspecified) | 12.9%
66 | CCOC(=O)c1ccc(NC(=O)CC)cc1 | 4.7%

Row | SMILES | displacement
67 | O=C1/C(=C/Nc2ccccc2NS(=O)(=O)c2ccccc2)CCc2ccccc21 | 10.4%
68 | S=C1NCCOCCOCCOCCNC(=S)N2CCOCCOCCN1CCOCC2 | 14.7%
69 | CCOC(=O)CN1C(c2ccccc2OC)Nc2ccc(Br)cc2C1c1ccccc1 (stereo unspecified) | 15.6%
70 | O=C(Nc1ccccc1C(=O)O)c1ccc(N2C(=O)C3C4C=CC(C4)C3C2=O)cc1 (stereo unspecified) | -3.6%
71 | CCc1ccc(OCC(=O)Nc2ccc(O)c(-c3nc4cc(C)ccc4o3)c2)cc1 | 7.4%
72 | COc1ccc(C/C(N)=N/OC(=O)c2ccccc2Cl)cc1 | -0.1%
73 | CCCCN(CC)c1cnn(-c2ccccc2)c(=O)c1N | 10.6%
74 | C/C(=N\NC(=O)COc1ccc(Cl)cc1Cl)c1cccnc1 | 1.9%
75 | COc1ccc(Br)cc1C(=O)Nc1ccc(C)cc1[N+](=O)[O-] | 27.4%
76 | CCSc1nc2ccccc2n1Cc1ccc(OC)c([N+](=O)[O-])c1 | 10.5%
77 | CCN1C(=O)c2cccc3c(NC(=O)c4ccc(C(=O)c5ccccc5)cc4)ccc1c23 | 101%
78 | Cc1cccc(/C=C2/SC(=S)N(CN3CCCCC3)C2=O)c1 | 11.3%
79 | O=c1oc2ccccc2nc1/C=C(\O)c1cccs1 | 61.3%
80 | NC(=O)c1c(NC(=O)Nc2ccc(Cl)cc2)sc2c1CCCC2 | 0.8%
81 | Cn1c(=O)cc2c3c(c(Oc4ccccc4)ccc31)C(=O)c1ccccc1-2 | 108%
82 | CCOC(=O)C1=C(O)CSC1=Nc1ccc(Cl)cc1 | -6.7%
83 | COc1ccc(N2C(=O)/C(=C\C(Br)=C\c3ccccc3)SC2=S)cc1 | 5.6%
84 | O=C1/C(=C/c2ccc(O)cc2)SC(=S)N1Cc1ccco1 | -13.3%
85 | COc1ccc(CCN2C(=O)/C(=C\c3ccc(C(C)C)cc3)SC2=S)cc1OC | -0.4%
86 | COc1ccccc1NC(=O)N1CCOCC1 | -6.8%
87 | CCOC(=O)c1cc2n(c1N(C(C)=O)C(C)=O)-c1ccccc1C2=O | -4.9%
88 | O=C1CS/C(=N/N=C/c2ccc3c(c2)OCO3)N1 | -8.7%

Row | SMILES | displacement
89 | CCc1ccc(-n2c(C)cc(/C=C3/SC(=S)NC3=O)c2C)cc1 | 63%
90 | O=C(NC1=Nc2cccc3cccc1c23)c1cccc(C(F)(F)F)c1 | 62.1%
91 | CCOP(=O)(OCC)C(Nc1ccccc1)c1ccc2c(c1)OCO2 (stereo unspecified) | 13.6%
92 | Cc1ccc(-c2[nH]n3c(=O)c4c(nc3c2C)CCS4)cc1 | -0.6%
93 | O=C(COc1ccc(Cl)cc1)N/N=C/c1ccc(I)o1 | -6%
94 | CCSc1sc(CC)cc1C(=O)O | 15.4%
95 | O=S1(=O)CCC(NC(=S)SCCOc2ccccc2OCCO)C1 (stereo unspecified) | 6.3%
96 | CCOc1cc(OCC)cc(C(=O)Nc2ccc(-c3nc4ncccc4o3)cc2)c1 | 0.6%
97 | Cc1cc(C=C2C(=O)NC(=S)NC2=O)c(C)n1-c1cccc(Cl)c1 | 107%
98 | Cc1cc(C)nc(SCC(=O)NN=C2CCCCCC2)n1 | 3.9%
99 | Cc1cc([N+](=O)[O-])ccc1-c1ccc(C(=O)Nc2ccc(-c3nc4ccccc4o3)c(O)c2)o1 | 10.8%
100 | COC(=O)C1=NN(C(C)=O)C(O)(c2ccccc2)C1 (stereo unspecified) | 2.1%
101 | Cc1cccc(-c2noc(-c3cccc([N+](=O)[O-])c3C)n2)c1 | 78.9%
102 | O=C(CCc1ccccc1)Nc1ccc(Br)cc1 | 9.1%
103 | O=C(Nc1ccccc1)C1C2C3CCC(C3)C12 (stereo unspecified) | 4%
104 | Cc1nnc(SCC(=O)Nc2ccc3c(c2)oc2ccccc23)s1 | -8.5%
105 | FC(F)(F)c1nc2ccccc2n1CC#CCn1c(C(F)(F)F)nc2ccccc21 | -1.1%
106 | c1ccc(-c2nc(N3CCOCC3)nc3ccccc23)cc1 | -1.9%
